Reference: PubChem BioAssay (Tox21)
Where “and” joins values, the source holds several entries; their conditions need not be identical. Equal entries are not always repeated. Records with an inconclusive call do not appear. A call without a number means that no potency is given here. Calls of active or inactive are those of the source. Unless noted, the call rests on the fitted dose curve; in most records, active means well fitted curve in the direction sought with a large enough effect in the repeat runs; inconclusive means weak or mixed curves; inactive means no such curve, though single readings can be large; an effect the other way counts as inactive or inconclusive.

Assays:
[1] = molecular target: Estrogen receptor (Homo sapiens) (UniProt P03372); assay: qHTS assay to identify small molecule antagonists of the estrogen receptor alpha (ER-alpha) signaling pathway using the BG1 cell line in the presence of 0.1 nM 17-beta-estradiol (AID 1259244); further: nearly all actives have a fitted effect of over 50% in size
Estrogen receptor (Homo sapiens), sequence (P03372 whole entry, looked up): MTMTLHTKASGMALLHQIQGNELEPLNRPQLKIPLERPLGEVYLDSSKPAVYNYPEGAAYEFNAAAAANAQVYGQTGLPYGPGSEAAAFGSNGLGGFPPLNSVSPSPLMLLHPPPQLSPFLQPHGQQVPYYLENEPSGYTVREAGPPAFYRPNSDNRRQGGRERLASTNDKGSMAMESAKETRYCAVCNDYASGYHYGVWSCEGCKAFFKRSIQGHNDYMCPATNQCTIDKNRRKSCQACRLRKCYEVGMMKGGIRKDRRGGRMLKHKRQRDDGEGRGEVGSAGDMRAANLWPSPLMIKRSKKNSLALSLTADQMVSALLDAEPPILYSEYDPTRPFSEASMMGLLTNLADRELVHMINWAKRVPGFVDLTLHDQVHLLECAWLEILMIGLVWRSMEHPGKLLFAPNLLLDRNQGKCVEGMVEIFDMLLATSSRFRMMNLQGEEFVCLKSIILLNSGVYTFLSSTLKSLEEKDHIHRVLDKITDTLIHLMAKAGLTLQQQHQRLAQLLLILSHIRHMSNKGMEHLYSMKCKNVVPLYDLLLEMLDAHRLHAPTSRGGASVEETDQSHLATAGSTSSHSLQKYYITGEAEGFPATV
Outline: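 VM7Luc4E2 cells (endogenous full-length ER-alpha, stable 4xERE-luciferase) were grown 5 days in phenol red-free medium with charcoal-stripped FBS, then exposed 22 h at 37C to compounds plus 0.1 nM (final) 17beta-estradiol; ONE-Glo luminescence read-out.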

[2] = qHTS assay to identify small molecule HDAC inhibitors (AID 1259364); further: top concentration of the series differs between compounds; nearly all actives have a fitted effect of over 45% in size
Outline: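 Wild-type HCT-116 cells were plated overnight, exposed to compounds for 2 h at 37 °C, then given HDAC-Glo class I/II luminogenic reagent for 30 min at room temperature before luminescence was read.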

[3] = qHTS assay to identify small molecule HDAC inhibitors - cell viability counter screen (AID 1259365); further: series mostly up to about 92 µM; nearly all actives have a fitted effect of over 50% in size
Outline: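 Following a 2hr exposure of overnight-plated wild-type HCT-116 cells to DMSO-delivered compounds, CellTiter-Glo was added and luminescence recorded after 30min at room temperature.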

[4] = qHTS assay to identify small molecule agonists of the sonic hedgehog signaling (Shh) pathway - cell viability counter screen (AID 1259366); further: nearly all actives have a fitted effect of over 50% in size
Outline: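 After a 4hr attachment at 37C, NIH/3T3 cells bearing an integrated Gli1-driven luciferase reporter were dosed with compounds. Treatment lasted 24hr, with the final hour including CellTiter-Fluor for a fluorescence viability measurement.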

[5] = qHTS assay to identify small molecule antagonists of the sonic hedgehog signaling (Shh) pathway - cell viability counter screen (AID 1259367); further: nearly all actives have a fitted effect of over 55% in size
Outline: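 Cells: 3T3 Gli1-Luc, 2,000/well, 4 hr pre-incubation. Compounds in DMSO, then conditioned medium. Incubation 24 hr, 37C, 5% CO2. CellTiter-Fluor at 23 hr, 1 hr, fluorescence.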

[6] = qHTS assay to identify small molecule agonists of the sonic hedgehog signaling (Shh) pathway (AID 1259368; calls by dose curve; further: series mostly up to about 92 µM; nearly all actives have a fitted effect of over 15% in size)
Outline: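 NIH/3T3-derived 3T3Gli1-Luc cells carrying a stably integrated Gli1 response element–firefly luciferase reporter were plated, left 4 hr at 37 C, then given compounds in DMSO for 24 hr. Luminescence was read 30 min after adding luciferase reagent.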

[7] = qHTS assay to identify small molecule antagonists of the sonic hedgehog signaling (Shh) pathway (AID 1259369; calls by dose curve; further: nearly all actives have a fitted effect of over 45% in size; further: potency means the concentration at half of the fitted maximal effect)
Outline: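 NIH/3T3-derived 3T3Gli1-Luc cells with stably integrated Gli1-Luc reporter were preincubated 4hr at 37 C, then given compounds in DMSO plus Shh conditioned medium and incubated 24hr. Firefly luciferase luminescence read after 30min reagent at room temperature.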

[8] = qHTS assay to identify small molecule agonists of the androgen receptor (AR) signaling pathway in the presence of an antagonist - cell viability counter screen (AID 1259379); further: series mostly up to about 92 µM; nearly all actives have a fitted effect of over 25% in size
Outline: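 MDA-kb2 human breast carcinoma cells (stable MMTV-luciferase, AR/GR responsive) were seeded 3,000 cells/well, pre-incubated 5 hr at 37C without CO2, then given 3.0uM nilutamide and compounds at 15 concentrations for 16 hr. Viability was read by CellTiter-Fluor fluorescence.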

[9] = qHTS assay to identify small molecule agonists of the estrogen receptor beta (ER-beta) signaling pathway - cell viability counter screen (AID 1259380); further: nearly all actives have a fitted effect of over 30% in size; further: potency means the concentration at half of the fitted maximal effect
Outline: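 ER-beta-UAS-bla HEK293T cells in medium with 2% charcoal-stripped FBS were preincubated 6 hr at 37C, dosed with compound in DMSO for 16 hr, then after the bla read, CellTiter-Glo was added for 30 min at room temperature; luminescence recorded.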

[10] = molecular target: Androgen receptor (Homo sapiens) (UniProt P10275); assay: qHTS assay to identify small molecule agonists of the androgen receptor (AR) signaling pathway in the presence of an antagonist (AID 1259381; calls by dose curve; further: nearly all actives have a fitted effect of over 15% in size)
Androgen receptor (Homo sapiens), sequence (P10275 whole entry, looked up): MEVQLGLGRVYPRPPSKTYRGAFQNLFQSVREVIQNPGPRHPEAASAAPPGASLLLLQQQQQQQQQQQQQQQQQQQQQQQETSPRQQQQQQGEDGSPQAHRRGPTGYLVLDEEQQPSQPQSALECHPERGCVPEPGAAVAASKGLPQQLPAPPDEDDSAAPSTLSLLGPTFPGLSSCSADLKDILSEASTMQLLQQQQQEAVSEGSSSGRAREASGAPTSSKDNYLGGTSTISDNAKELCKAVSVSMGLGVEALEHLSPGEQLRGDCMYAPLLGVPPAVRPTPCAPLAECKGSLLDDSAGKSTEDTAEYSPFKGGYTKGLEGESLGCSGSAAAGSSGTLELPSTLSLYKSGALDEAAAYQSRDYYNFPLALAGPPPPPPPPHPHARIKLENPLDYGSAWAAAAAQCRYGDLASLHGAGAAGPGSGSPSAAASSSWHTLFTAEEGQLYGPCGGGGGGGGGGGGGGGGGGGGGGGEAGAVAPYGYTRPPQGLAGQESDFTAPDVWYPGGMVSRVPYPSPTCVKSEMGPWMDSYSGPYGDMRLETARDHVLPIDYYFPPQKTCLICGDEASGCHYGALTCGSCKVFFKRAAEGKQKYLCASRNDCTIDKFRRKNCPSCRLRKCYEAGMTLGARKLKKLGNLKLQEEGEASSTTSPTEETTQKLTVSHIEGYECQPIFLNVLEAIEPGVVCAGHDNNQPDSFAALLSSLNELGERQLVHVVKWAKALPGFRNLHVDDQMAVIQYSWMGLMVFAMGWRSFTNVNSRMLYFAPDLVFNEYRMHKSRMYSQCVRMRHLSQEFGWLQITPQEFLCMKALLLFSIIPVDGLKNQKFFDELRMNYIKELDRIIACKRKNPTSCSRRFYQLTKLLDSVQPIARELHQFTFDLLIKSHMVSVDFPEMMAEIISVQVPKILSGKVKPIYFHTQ
Outline: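 MDA-kb2 human breast carcinoma cells carrying an MMTV-luciferase reporter (AR- and GR-responsive) were treated with compounds at 15 concentrations plus 3.0uM final nilutamide for 16hr at 37C without CO2; luminescence was read after ONE-Glo addition.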

[11] = qHTS assay to identify small molecule antagonists of the estrogen receptor beta (ER-beta) signaling pathway - cell viability counter screen (AID 1259382);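 further: HEK293T cells carrying ER-beta-UAS-bla reporter stimulated with estradiol; series mostly up to about 92 µM; nearly all actives have a fitted effect of over 55% in size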
Outline: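 ER-beta-UAS-bla HEK293T cells (2,000/well, 2% charcoal-stripped FBS) were pre-incubated 6 hr at 37C, then given compound plus 1nM final 17-beta-estradiol for 16 hr. Viability was read in the same wells by CellTiter-Glo luminescence after 30 min at room temperature.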

[12] = molecular target: Estrogen receptor (Homo sapiens) (UniProt P03372); assay: qHTS assay to identify small molecule agonists of the estrogen receptor alpha (ER-alpha) signaling pathway in the presence of an antagonist (AID 1259383; calls by dose curve; further: nearly all actives have a fitted effect of over 15% in size; further: potency means the concentration at half of the fitted maximal effect; on activation: top concentration of the series differs between compounds)
Outline: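 VM7Luc4E2 cells (endogenous full-length ER-alpha, 4×ERE-luciferase) were precultured 5 days in phenol red-free medium with 10% charcoal-stripped FBS, given 10.0nM ICI-182,780 (final), then treated with compounds at 15 concentrations for 22hr at 37C; luminescence read with ONE-Glo.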

[13] = molecular target: Thyrotropin receptor (Homo sapiens) (UniProt P16473); assay: qHTS assay to identify small molecule antagonists of the thyroid stimulating hormone receptor (TSHR) signaling pathway (AID 1259385; calls by dose curve; further: nearly all actives have a fitted effect of over 20% in size)
Thyrotropin receptor (Homo sapiens), sequence (P16473 whole entry, looked up): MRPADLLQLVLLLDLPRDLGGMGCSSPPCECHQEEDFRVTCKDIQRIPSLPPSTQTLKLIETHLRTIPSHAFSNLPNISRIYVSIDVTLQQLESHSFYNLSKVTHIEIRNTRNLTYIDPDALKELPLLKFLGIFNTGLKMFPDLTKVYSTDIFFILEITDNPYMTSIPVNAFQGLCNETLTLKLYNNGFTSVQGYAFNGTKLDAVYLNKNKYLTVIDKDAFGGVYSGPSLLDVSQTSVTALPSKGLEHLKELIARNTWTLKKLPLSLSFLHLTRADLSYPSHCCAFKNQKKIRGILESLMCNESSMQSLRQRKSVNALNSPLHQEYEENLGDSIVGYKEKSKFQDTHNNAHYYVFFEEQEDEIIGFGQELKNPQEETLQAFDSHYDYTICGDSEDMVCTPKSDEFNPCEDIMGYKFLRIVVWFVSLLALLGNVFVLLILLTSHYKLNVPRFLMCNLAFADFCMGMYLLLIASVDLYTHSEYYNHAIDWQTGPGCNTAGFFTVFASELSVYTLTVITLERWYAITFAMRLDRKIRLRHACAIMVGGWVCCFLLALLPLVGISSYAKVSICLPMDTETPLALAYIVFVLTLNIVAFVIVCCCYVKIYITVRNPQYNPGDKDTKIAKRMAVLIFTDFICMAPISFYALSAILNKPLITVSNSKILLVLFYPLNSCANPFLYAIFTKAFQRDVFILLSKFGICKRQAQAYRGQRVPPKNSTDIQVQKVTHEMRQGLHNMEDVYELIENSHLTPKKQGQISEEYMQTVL
Outline: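 Antagonist mode: compound-treated TSHR-expressing HEK293 cells were stimulated with 1.5 ng/mL TSH (final) in presence of Ro20-1724 for 30 min at RT. HTRF cAMP detection after 1 h; each compound tested at 15 concentrations, triplicate.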

[14] = qHTS assay to identify small molecule agonists of the estrogen receptor alpha (ER-alpha) signaling pathway in the presence of an antagonist - cell viability counter screen (AID 1259386); further: series mostly up to about 92 µM; nearly all actives have a fitted effect of over 30% in size
Outline: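 VM7Luc4E2 cells (endogenous full-length ER-alpha, 4×ERE-luciferase) were held 5 days in phenol red-free medium with 10% charcoal-stripped FBS, plated, then given 10.0nM ICI-182,780 and compounds at 15 concentrations for 22hr at 37C; viability read by CellTiter-Fluor fluorescence.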

[15] = molecular target: Progesterone receptor (Homo sapiens) (UniProt P06401); assay: qHTS assay to identify small molecule agonists of the progesterone receptor (PR) signaling pathway (AID 1346784; calls by dose curve; further: nearly all actives have a fitted effect of over 30% in size)
Progesterone receptor (Homo sapiens), sequence (P06401 whole entry, looked up): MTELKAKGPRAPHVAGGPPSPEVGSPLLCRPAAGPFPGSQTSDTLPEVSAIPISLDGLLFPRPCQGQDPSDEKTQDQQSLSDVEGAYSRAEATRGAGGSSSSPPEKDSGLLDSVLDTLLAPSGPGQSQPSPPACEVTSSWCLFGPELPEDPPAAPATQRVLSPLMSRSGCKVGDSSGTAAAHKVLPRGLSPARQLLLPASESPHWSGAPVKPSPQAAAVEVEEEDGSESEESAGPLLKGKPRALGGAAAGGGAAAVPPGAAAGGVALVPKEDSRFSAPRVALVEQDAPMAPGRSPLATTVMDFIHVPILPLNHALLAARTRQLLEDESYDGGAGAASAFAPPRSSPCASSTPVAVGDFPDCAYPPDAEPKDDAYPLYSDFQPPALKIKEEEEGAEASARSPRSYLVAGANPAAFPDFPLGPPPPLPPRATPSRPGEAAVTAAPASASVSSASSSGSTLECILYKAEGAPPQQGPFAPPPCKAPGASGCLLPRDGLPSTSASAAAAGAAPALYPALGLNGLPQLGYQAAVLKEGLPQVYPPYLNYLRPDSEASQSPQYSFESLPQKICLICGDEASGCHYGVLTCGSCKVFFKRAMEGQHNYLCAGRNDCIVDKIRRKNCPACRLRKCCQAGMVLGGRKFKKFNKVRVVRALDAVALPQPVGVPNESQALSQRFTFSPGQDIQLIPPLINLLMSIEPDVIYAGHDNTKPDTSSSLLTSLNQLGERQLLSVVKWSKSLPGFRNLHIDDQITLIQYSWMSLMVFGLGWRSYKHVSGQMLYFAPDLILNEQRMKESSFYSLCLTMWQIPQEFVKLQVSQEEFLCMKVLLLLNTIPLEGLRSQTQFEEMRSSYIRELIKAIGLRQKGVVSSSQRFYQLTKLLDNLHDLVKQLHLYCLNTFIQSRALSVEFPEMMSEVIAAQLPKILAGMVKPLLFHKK
Outline: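 Using charcoal-stripped serum (2%) to limit endogenous steroids, PR-UAS-bla HEK 293T cells received compounds for 16 hr at 37C after 6 hr plating; beta-lactamase FRET fluorescence was recorded following 2 hr substrate loading at room temperature.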

[16] = molecular target: Progesterone receptor (Homo sapiens) (UniProt P06401); assay: qHTS assay to identify small molecule antagonists of the progesterone receptor (PR) signaling pathway (AID 1346795; active means well fitted inhibition curve with a large enough effect in the signal ratio in the repeat runs, not every such curve was filed as active; the % refers to the signal ratio)
Outline: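 Inhibition of R5020-induced (1 nM final) beta-lactamase reporter signal in PR-UAS-bla HEK293T cells was scored by FRET fluorescence after overnight (16 hr) compound treatment.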

[17] = qHTS assay to identify small molecule agonists or antagonists of the thyroid stimulating hormone receptor (TSHR) signaling pathway - wild type cell line counter screen (AID 1259384; calls by dose curve)
Outline: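 Counter screen in untransfected Hek293: compounds (15-point titration, triplicate) plus phosphodiesterase inhibitor Ro20-1724 added after 18 h plating; 30 min RT. Intracellular cAMP via competitive d2/cryptate immunoassay, 1 h incubation.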

[18] = molecular target: Estrogen receptor beta (Homo sapiens) (UniProt Q92731); assay: qHTS assay to identify small molecule agonists of the estrogen receptor beta (ER-beta) signaling pathway (AID 1259377; active means well fitted activation curve with a large enough effect in the signal ratio in the repeat runs, not every such curve was filed as active; the % refers to the signal ratio; further: potency means the concentration at half of the fitted maximal effect)
Estrogen receptor beta (Homo sapiens), sequence (Q92731 whole entry, looked up): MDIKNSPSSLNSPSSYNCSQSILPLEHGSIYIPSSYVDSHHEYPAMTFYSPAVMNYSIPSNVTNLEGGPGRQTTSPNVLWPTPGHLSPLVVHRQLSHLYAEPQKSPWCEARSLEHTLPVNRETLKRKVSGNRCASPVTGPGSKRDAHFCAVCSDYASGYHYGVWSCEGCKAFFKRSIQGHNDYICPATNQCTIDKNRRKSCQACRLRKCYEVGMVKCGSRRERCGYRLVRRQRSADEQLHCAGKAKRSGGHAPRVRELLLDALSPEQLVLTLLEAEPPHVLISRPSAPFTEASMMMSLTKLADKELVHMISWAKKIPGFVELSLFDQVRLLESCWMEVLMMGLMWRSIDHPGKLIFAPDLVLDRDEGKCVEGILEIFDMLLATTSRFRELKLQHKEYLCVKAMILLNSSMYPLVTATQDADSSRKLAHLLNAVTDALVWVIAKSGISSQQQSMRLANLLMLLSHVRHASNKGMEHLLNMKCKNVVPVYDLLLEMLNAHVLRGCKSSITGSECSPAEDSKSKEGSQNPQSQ
Outline: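 In HEK293T cells bearing a UAS-beta-lactamase reporter under ER-beta control, DMSO-delivered compounds were incubated for 16 hr at 37C. Activity was detected as fluorescence 2 hours after LiveBLAzer B/G FRET substrate addition.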

[19] = molecular target: Estrogen receptor beta (Homo sapiens) (UniProt Q92731); assay: qHTS assay to identify small molecule antagonists of the estrogen receptor beta (ER-beta) signaling pathway (AID 1259378; active means well fitted inhibition curve with a large enough effect in the signal ratio in the repeat runs, not every such curve was filed as active; the % refers to the signal ratio)
Outline: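 Antagonist mode: compounds added to beta-lactamase reporter HEK293T ER-beta-UAS cells stimulated with E2 (1nM final), 16 hr at 37C. LiveBLAzer B/G FRET substrate, 2 hours room temperature, fluorescence read-out.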

Structure (SMILES) | Potency [1] | Potency [2] | outcome [3] | Potency [4] | Potency [5] | outcome [6] | Potency [7] | outcome [8] | Potency [9] | outcome [10] | Potency [11] | Potency [12] | Potency [13] | outcome [14] | outcome [15] | Potency [16] | outcome [17] | Potency [18] | outcome [19]
[N-]=[N+]=[N-] | inactive | inactive | inactive | inactive | inactive | inactive | inactive | inactive | inactive | inactive | inactive | inactive | inactive | inactive | inactive | inactive | – | – | –
CCC12COCN1COC2 | inactive | inactive | inactive | inactive | inactive | inactive | inactive | inactive | inactive | – | – | inactive | inactive | inactive | inactive | inactive | inactive | – | –
Cc1ccc([N+](=O)[O-])cc1C | inactive | inactive | inactive | inactive | inactive | inactive | inactive | inactive | inactive | – | – | inactive | inactive | inactive | inactive | inactive | – | inactive | inactive
C=C(C)CCl | inactive | inactive | inactive | inactive | inactive | inactive | inactive | inactive | inactive | inactive | – | inactive | – | inactive | inactive | inactive | – | – | –
Cc1ccc(N)cc1N | inactive | inactive | inactive | inactive | inactive | – | inactive | inactive | inactive | – | inactive | inactive | inactive | inactive | – | inactive | – | inactive | inactive
O=S(=O)(c1ccc(O)cc1)c1ccc(O)cc1 | inactive | inactive | inactive | inactive | inactive | inactive | 34.4 µM (active) | inactive | inactive | – | – | 54.5 µM (active) | – | inactive | inactive | inactive | – | 4.35 µM (active) and 4.33 µM (active) | inactive
Cn1cc(-c2ccccc2)c(=O)c(-c2cccc(C(F)(F)F)c2)c1 | inactive | inactive | inactive | – | – | inactive | inactive | inactive | 59.6 µM (active) | – | inactive | inactive | inactive | – | inactive | inactive | inactive | – | –
Cc1[nH]c(=O)n(C(C)(C)C)c(=O)c1Cl | inactive | inactive | inactive | inactive | inactive | inactive | inactive | inactive | inactive | inactive | inactive | inactive | inactive | inactive | inactive | inactive | inactive | – | –
BrCCBr | inactive | inactive | inactive | inactive | inactive | inactive | inactive | inactive | inactive | – | – | inactive | inactive | inactive | inactive | inactive | inactive | inactive | inactive
